Experimental findings from PubChem BioAssay (NCI) are described below.

Where “and” joins values, the source holds several entries; their conditions need not be identical. Equal values may be shown once. The panel holds about 83,000 compounds, 20% with a hit somewhere; the sample as a whole holds those more often.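 Percent growth is the endpoint: 0 to 100 indicates growth inhibition (40 means 60% inhibition), 0 means no net growth, and negative values indicate cell death.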 Unmarked numbers belong to inactive results. Calls of active or inactive are those of the source. Rule for the calls: active = growth percent below 10; inactive = the rest.

This experiment deals with MDA-MB-468 breast. The experiment is described as follows: NCI-60 one-dose screen, 48 h (100 = growth as untreated, 0 = no growth, -100 = all killed). As to conditions: 10 µM unless noted.
With `N#Cc1c(-c2ccc(O)cc2)c2c(N)nn(-c3ccccc3)c2[nH]c1=O`, the growth was 111%.
The same measure for `O=C1Nc2ccccc2/C1=N/N=C/c1ccc(OC2OC(CO)C(O)C(O)C2O)cc1` (stereo not given): 112%; for `C#CCC(C)(O)/C=C/C1=C(C)CCCC1(C)C` (stereo not given): 87.3%.
With `C=C1C(=O)O[C@@H]2C[C@@H](C)/C=C\C(=O)[C@](C)(OC(C)=O)C[C@H](OC(=O)/C(C)=C\C)[C@@H]12` the figure was -59.1% (active).
With `Cc1nc(Nc2ncc(C(=O)Nc3c(C)cccc3Cl)s2)cc(N2CCN(CCO)CC2)n1` the figure was -4.35% (active) and -2.22% (active); with `CN1CCN(c2cc(F)c(NC3=C(Cl)C(=O)c4ncccc4C3=O)c(F)c2)CC1`, -73.9% (active); with `Clc1cccc(Cl)c1C1CSc2ccccc2N=C1c1ccccc1` (stereo not given), 80.3%.
For the compound `O=C(Nc1ccc(OS(=O)(=O)c2ccc(F)cc2)cc1)C12CC3CC(CC(C3)C1)C2`, the growth was 39.4%.
With `COc1cc2c(Nc3ccc(Br)cc3F)ncnc2cc1OCC1CCN(C)CC1` the figure was -23.3% (active); with `CCN(CC)c1ccc(/C=C2\SC(=O)C(Nc3nnc(-c4cccnc4SCc4ccccc4)o3)C2=O)cc1` (stereo not given), 2.42% (active); with `O=C1OCC2=C1C(c1cccc(F)c1)c1cc3c(cc1N2CCO)CCC3` (stereo not given), -5.09% (active).
With `COc1nc2ccc(C)cc2cc1/C=[N+](\[O-])c1ccccc1` the figure was 79.3%.
Turning to `O=C1OC(c2ccccc2)=N/C1=C\c1ccccc1`, the growth is 92.4%.
The same measure for `COc1cccc(/C=C/C(=O)/C=C(/C=C/c2cccc(OC)c2OC)OB(F)F)c1OC`: 52.7%; for `CCN(CC)c1cc2oc3cc(N)cc(=N)c-3nc2cc1C`: 38.3%.
With `c1ccc(-c2c(-c3ccccc3)[n+](Cc3ccc4ccccc4c3)c(-c3ccc(-c4nc5ccccc5s4)cc3)n2Cc2ccc3ccccc3c2)cc1` the figure was -77.8% (active); with `C#C[C@]1(O)CC[C@H]2[C@@H]3CC=C4c5sc(Nc6cc(F)ccc6F)nc5CC[C@]4(C)[C@H]3CC[C@@]21C`, -45.6% (active); with `COc1cc2nc(-c3ccc(Cl)cc3)cc(OCCCNCC3CCCO3)c2cc1OC` (stereo not given), 46.2%.
With `COc1ccc(S(=O)(=O)Nc2cc(/C=C\c3cc(OC)c(OC)c(OC)c3)cc(OC)c2OC)cc1OC`, the growth was 25.5%.
With `CCCCCCCCCCCCCCCCNC(=S)N/N=C/c1ccc(O)cc1O` the figure was 57.1%; with `O=C(Cc1ccccc1)c1ccc(O)c(Cl)c1`, -1.16% (active).
Consider `CCCCCCNC(=O)Oc1ccc(/C(=C(\C)c2ccc(Cl)cc2)c2ccc(OCCCN(C)C)cc2)cc1`, for which the growth is 92%.
With `CCn1cc(CNc2ccc(C(=O)Nc3cc4cc(OC)c(OC)cc4c(C)n3)cc2)c(C)n1` the figure was 23.2%; with `O=C(/C=C/c1ccccc1Br)c1cccc(OCCCCOc2cccc(C(=O)/C=C/c3ccccc3Br)c2)c1`, 95.4%; with `CC(=O)N1C/C(=C/c2ccc(Cl)cc2)C(=O)/C(=C/c2ccc(Cl)cc2)C1`, -80% (active).
With `CNc1ccc(NC)c2c1C(=O)c1ccccc1C2=O` the figure was -7.38% (active).
With `CCN1CCN(c2ccc(NC(=O)Nc3ccc4c(ccn4-c4ccnc(C(=O)NC)c4)c3)cc2C(F)(F)F)CC1` the figure was 65.9%; with `CCN(C)c1ccccc1`, 113%.
For `NC(=S)NS(=O)(=O)c1ccc(N)cc1`, the growth was 96.5%.
Take `CCOC(=O)c1sc(NC(=O)COc2ccc(/C=C3\Cc4ccc(Cl)cc4C3=O)cc2)nc1C`: the growth is 115%.
With `COC(=O)[C@H]1[C@H]2C[C@@H]3c4[nH]c5cc(OC)ccc5c4CCN3C[C@H]2C[C@@H](OC(=O)/C=C/c2cc(OC)c(OC)c(OC)c2)[C@@H]1OC` the figure was 9.21% (active); with `COc1ccc(NC(=O)c2ccc3c(c2)nc(-c2ccc(Cl)cc2)n3-c2cc(C(C)(C)C)[nH]n2)cc1`, 87.5%.
The same measure for `COc1cc2ncnc(Nc3ccc4c(cnn4C(=O)Nc4ccccc4)c3)c2cc1OC`: 52%; for `Nc1cc2c(cc1Cl)-c1ccc([N+](=O)[O-])cc1/C2=N\O`: 77.7%; for `COc1ccc(/C=C2/C(=O)Nc3cc(Cl)c(-c4csc(N)n4)cc32)cc1`: 0.87% (active).
With `Cc1nc2ccccc2n1CC1NC(=O)NC1=O` (stereo not given) the figure was 97.6%; with `CC(C)n1cnc2c(Nc3cccc(Cl)c3)nc(N[C@H]3CCCC[C@@H]3N)nc21`, 20%; with `O=C1c2ccccc2C(=O)c2c1ccc1[nH]c(CCl)nc21`, -28.6% (active).
As for `COc1ccc2c(c1)O/C(=C\c1ncc([N+](=O)[O-])n1C)C2=O`, the growth is -7.9% (active).
The same measure for `Cc1ccc(-c2nc3ccc(Cl)cn3c2NC2CCCCC2)o1`: 78.2%.
